# SSB-PriA inh – inhibitors of Klebsiella pneumoniae PriA binding to SSB C-terminal tail, primary screen, biochemical, AlphaScreen. AlphaScreen SSBct-PriA binding, biotinylated peptide. 430,000 tested, 0.6% active. PriA–SSB C-terminal tail interaction (Klebsiella pneumoniae). inhibition, % at 33 µM; in the data active = inhibition mostly above about 37%, no sharp cut-off; inactive = mostly below about 20%;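 note: plate controls were negative control peptide for no effect and reference peptide for full effect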
# BoNT F protease – BoNT/F light chain protease inhibitors, primary screen, biochemical, flow cytometry, MLPCN library. 360,000 tested, 0.22% active. inhibition, % at 10 µM. Multiplex microsphere protease cleavage assay; in the data active = inhibition above about 35%, passing the limit was not always enough; inconclusive = no clear call, values can overlap the other calls; note: plate controls were buffer without enzyme for full effect and enzyme alone for no effect
# Bead autofluor – compound fluorescence in toxin protease inhibitor counterscreen; compound autofluorescence counterscreen, microsphere flow cytometry; active compounds read high; fluorescence intensity (test concentration not listed); 360,000 tested, 3.1% active; in the data active = fluorescence intensity above about 16000; inconclusive = no clear call, values can overlap the other calls
# BoNT-A LC inh2 – BoNT/A light chain protease inhibitors, primary screen, biochemical, flow cytometry, MLPCN library. 360,000 tested, 0.17% active. AID 588499, 2011. inhibition, % at 10 µM. Botulinum neurotoxin type A light chain protease (Clostridium botulinum A str. ATCC 3502). multiplex microsphere protease substrate cleavage; note: plate controls were buffer without enzyme for full effect and enzyme alone for no effect
# Anthrax LF prot – Bacillus anthracis LF protease inhibitors, primary screen, biochemical, multiplex microsphere, MLPCN library | Lethal factor (Bacillus anthracis), P15917 | multiplex microsphere protease cleavage assay | 360,000 tested, 0.12% active | inhibition, % at 10 µM; note: plate controls were buffer without enzyme for full effect and enzyme alone for no effect
# * marks the source's active call; other numbers are inactive results; u = inconclusive; x = not tested or not shown; ! = not active in a repeat. Only some compounds are listed: those with a hit (about 3.1% of all), similar ones and a draw of the others. Cut-off read from the data, not from the text of the source, unless noted: active = inhibition above about 30%; inconclusive = no clear call, values can overlap the other calls; inactive = below that.
SMILES,SSB-PriA inh,BoNT F protease,Bead autofluor,BoNT-A LC inh2,Anthrax LF prot
COCC(C)n1c(SCC(=O)NCCC2=CCCCC2)nc2ccccc2c1=O (configuration not stated),-13,-14,4510,0,-3
N#Cc1ccccc1NC(=O)CNc1ccccc1N1CCCCC1,-7,-4,22615*,u,-4
CCc1ccc2nc(N(CCN(C)C)C(=O)c3ccc4ccccc4c3)sc2c1,21,-5,5266,1,-1
Cc1cc(C(=O)COC(=O)C2=NNC(=O)CC2)c(C)n1-c1ccccc1,6,2,19448*,1,-9
C=CCn1c(SCC(=O)c2cc(C)n(CCOC)c2C)nc2sc3c(c2c1=O)CCCCC3,-31,x,x,x,x
CCOC(=O)C1CCN(C(=O)Cn2ccn3nc(-c4ccc(OCC)cc4)cc3c2=O)CC1,-4,x,x,x,x
O=C(Cc1csc(SCc2ccc(F)cc2)n1)NCc1ccc2c(c1)OCO2,-5,x,x,x,x
C=CCn1c(SC(C)C(=O)NCc2ccc3c(c2)OCO3)nc2scc(-c3ccccc3)c2c1=O (configuration not stated),-23,1,16316*,1,1
Cc1cc(C)n(-c2cc(SCC(=O)NCc3cccc(C(F)(F)F)c3)ncn2)n1,-3,x,x,x,x
Nc1nonc1-c1noc(CCCOc2ccc(Cl)cc2Cl)n1,-16,-2,22747*,u,-2
CN(CCO)c1cc(Sc2nc3ccccc3s2)c2nonc2c1[N+](=O)[O-],8,3,21417*,2,-1
CCOc1ccc(CNC(=O)C2CCN(c3nnc(C)c4c(C)n(-c5ccc(C)cc5)nc34)CC2)cc1,-11,10,17592*,-5,5
Cc1ccc(N(C)S(=O)(=O)c2ccsc2-c2nc(-c3ccccc3Cl)no2)cc1,-3,x,x,x,x
COc1ccc(-c2n[nH]c(C)c2-c2cnn(-c3ccccc3)c2)c(O)c1C,10,x,x,x,x
Cc1ccccc1-c1nc(CS(=O)CC(=O)NC(C)CCc2ccccc2)c(C)o1 (configuration not stated),60*,x,x,x,x
COc1ccc(C(=O)Nc2cc(C)nn2-c2nc3c(cnn3-c3ccc(C)c(C)c3)c(=O)[nH]2)cc1OC,91*,x,x,x,x
CC(C)(C)NC(=S)Nc1ccc(Nc2ccccc2)cc1,52*,-10,9593,-1,-22
O=S(=O)(N/N=C/c1cn(Cc2ccccc2)c2ccccc12)c1ccccc1,x,5,22504*,2,-2
CSc1ncccc1C(=O)NCCn1ccn2nc(-c3ccco3)cc12,-1,x,x,x,x
O=C(c1ccc2c(c1)C(=O)N(Cc1ccco1)C2O)N1CCOCC1 (configuration not stated),-5,-4,5038,0,-5
CC(=O)Nc1ccc(S(=O)(=O)NCc2cc(-c3ccccn3)n(C)n2)cc1,-11,x,x,x,x
COc1ccc(C(=O)Nc2cc(C)nn2-c2nc3c(cnn3-c3ccc(F)cc3)c(=O)[nH]2)cc1OC,53*,x,x,x,x
CO[C@@H](CNC(=O)c1cccn(C)c1=O)c1ccccc1C,-6,x,x,x,x
c1ccc(OCc2nnc3sc(-c4cccs4)nn23)cc1,-13,5,3558,1,-1
CC(C)N(C(=O)COC(=O)c1cc(Cl)cc(Cl)c1N)C(C)C,-70,-9,21720*,-7,-1
SMILES,SSB-PriA inh,BoNT F protease,Bead autofluor,BoNT-A LC inh2,Anthrax LF prot
Nc1ccc(/C=C/c2ccc3ncccc3c2)cc1,-7,7,4114,1,0
CCC(=O)Nc1ccc(C(=O)CSc2nnc(-c3ccc(O)cc3)n2CC2CCCO2)cc1OC (configuration not stated),-17,2,20195*,2,-3
COc1ccc(C(C)=NNC(=O)CNC(=O)C(c2ccccc2)c2ccccc2)c(OC)c1,1,x,x,x,x
COc1ncnc2c1oc1nc(CC(C)C)c3c(c12)CC(C)(C)OC3,-16,-2,23399*,0,-5
COC(=O)c1ccccc1NC(=O)CSc1[nH]c(=O)cc(C)c1C#N,-14,2,4483,0,-2
O=S(=O)(c1cccc(S(=O)(=O)N2CCC(Cc3ccccc3)CC2)c1)N1CCOCC1,-13,6,4080,1,3
Cc1cc2cc(CNS(=O)(=O)N(C)C)ccc2[nH]1,46*!,-59,4807,7,-28
CC(NC(=O)C(=O)NCC1CCCO1)c1ccccc1 (configuration not stated),1,1,4085,0,-3
COc1ccc(Cl)cc1NC(=O)NCc1ccco1,-9,-5,2318,0,-2
COc1ccc(N2C(=O)CCC(C(C)=O)=C2C)cc1,1,1,22405*,u,-2
O=C(Cn1nc(-c2cccc(Cl)c2)ccc1=O)Nc1cccnc1,-9,-2,23773*,u,-8
Cc1noc(C)c1C(=O)NC1CCCc2ccccc21 (configuration not stated),0,-5,21318*,-4,0
CCc1ccc(C(=O)OCC(=O)N(CC)c2c(N)n(Cc3ccccc3)c(=O)[nH]c2=O)cc1,-8,-4,4008,0,-4
COc1ccc(Cl)cc1NC(=S)NCc1ccco1,20,-3,23985*,-2,0
Cc1cc2ncn(/N=C/c3ccc([N+](=O)[O-])s3)c2cc1C,x,21,2076,44*,15
CCCS(=O)(=O)N1CCc2ccc(NC(=O)OCC)cc2C1,3,x,x,x,x
CCN(CC)S(=O)(=O)c1ccc(C(=O)NCc2n[nH]c(=S)n2Cc2ccccc2)cc1,-20,2,21413*,2,0
O=C(NCC(c1cccc2ccccc12)N1CCCC1)C(=O)Nc1ccc2c(c1)OCCO2 (configuration not stated),48*,x,x,x,x
O=C(CSc1ccc2nnc(-c3ccccn3)n2n1)NCc1ccco1,82*,-18,5723,-2,-15
Cn1cc(CNC(=O)C23CC4CC(CC(C4)C2)C3)cn1,-5,36*,3911,3,8
COC(=O)c1[nH]c(C)c(C(O)=C2C(=O)C(=O)N(CCN(C)C)C2c2cccc(OC)c2OC)c1C (configuration not stated),-9,x,x,x,x
CCN1C(=O)CSc2ccc(C(=O)OC)cc21,-14,-7,5924,0,-3
O=[N+]([O-])c1ccc2c(c1Nc1ccc(Br)cc1)=NC1(CCCCC1)N=2,28,x,x,x,x
CC(C)OC(=O)c1cc(C(=O)c2cc(F)ccc2O)coc1=N,0,-1,16808*,0,-2
COCCn1c(SCC(=O)N2CCC(C)CC2)nc2ccccc2c1=O,-7,3,7929,0,0
CC(CNC(=O)C1CCCCC1C(=O)O)c1ccccc1 (configuration not stated),-8,2,22629*,1,-3
COc1ccc(Nc2ccnc(Nc3ccc(OC)cc3)n2)cc1,45*,-7,2523,0,-1
Cc1ccc(S(=O)(=O)N2CCC(C(=O)N3CCC[C@H]3C(=O)NCc3ccco3)CC2)cc1,-3,0,16928*,-1,-2
O=c1nc(-c2ccccc2Cl)c2cc(F)ccc2[nH]1,3,51*,4135,-1,16
CCOC(=O)C1CCCN(Cc2ccccc2F)C1 (configuration not stated),-14,0,7488,0,-3
